Source: PubChem BioAssay AID1159580 (chemical genetic matrix, 2015)
Out of some 5,500 compounds screened, about 2,000 (36%) were called active. Inconclusive results (about 18%) are left out. Rule as the data show it: active = normalized growth mostly below about 0.91 (no sharp cut-off); inconclusive = no clear call, values can overlap the other calls; inactive = mostly above about 0.92. The list shows a part of the results.

Experiment: chemical genetic growth profiling, strain panel (AID 1159580);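 also: tested at 20 µM; growth read once vehicle control cultures reached saturation at 30 °C; 1 = growth at the plate median or of vehicle wells; lower values mean less growth of the strain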
Conditions: S. cerevisiae deletion strains, growth OD

Measured: normalized growth

CCCCC(=O)Oc1ccccc1C(=O)O
inactive: locus YAL021C, strain ccr4, stronger effect = lower value 0.989 | locus YAL026C, strain drs2, stronger effect = lower value 0.991 | locus YAL030W, strain snc1, stronger effect = lower value 0.989 | locus YBL061C, strain skt5, stronger effect = lower value 0.982 | locus YBR009C, strain hhf1, stronger effect = lower value 0.988 | locus YBR023C, strain chs3, stronger effect = lower value 0.993 | locus YBR171W, strain sec66, stronger effect = lower value 0.952 | locus YBR231C, strain swc5, stronger effect = lower value 0.989 | locus YBR279W, strain paf1, stronger effect = lower value 1 | locus YCL011C, strain gbp2, stronger effect = lower value 0.979 | locus YCL016C, strain dcc1, stronger effect = lower value 0.971 | locus YCL061C, strain MRC1, stronger effect = lower value 0.986 | locus YCL069W, strain vba3, stronger effect = lower value 0.996 | locus YCR088W, strain abp1, stronger effect = lower value 0.976 | locus YDL005C, strain med2, stronger effect = lower value 0.938 | locus YDL040C, strain nat1, stronger effect = lower value 0.989 | locus YDR001C, strain nth1, stronger effect = lower value 0.971 | locus YDR069C, strain doa4, stronger effect = lower value 0.986 | locus YDR137W, strain rgp1, stronger effect = lower value 0.963 | locus YDR159W, strain sac3, stronger effect = lower value 0.953 | locus YDR195W, strain ref2 0.981 | locus YDR297W, strain sur2, stronger effect = lower value 0.988 | locus YDR334W, strain swr1, stronger effect = lower value 0.994 | locus YDR335W, strain msn5, stronger effect = lower value 0.98 | locus YDR392W, strain spt3, stronger effect = lower value 0.997 | locus YEL003W, strain gim4, stronger effect = lower value 0.983 | locus YEL037C, strain rad23, stronger effect = lower value 0.984 | locus YEL061C, strain CIN8 (second series), stronger effect = lower value 0.982 | locus YER015W, strain faa2, stronger effect = lower value 0.991 | locus YER016W, strain bim1, stronger effect = lower value 0.977 | locus YER111C, strain swi4, stronger effect = lower value 0.938 | locus YER155C, strain BEM2 (second series), stronger effect = lower value 0.964 | locus YFR010W, strain ubp6, stronger effect = lower value 1 | locus YGL167C, strain pmr1, stronger effect = lower value 0.957 | locus YGL173C, strain kem1, stronger effect = lower value 0.981 | locus YGL227W, strain vid30, stronger effect = lower value 0.965 | locus YGL240W, strain doc1, stronger effect = lower value 0.971 | locus YGL253W, strain hxk2, stronger effect = lower value 0.989 | locus YHR013C, strain ard1, stronger effect = lower value 0.938 | locus YHR027C, strain rpn1, stronger effect = lower value 0.964 | locus YHR030C, strain SLT2, stronger effect = lower value 0.974 | locus YHR079C, strain IRE1, stronger effect = lower value 0.988 | locus YHR142W, strain chs7, stronger effect = lower value 0.962 | locus YJL092W, strain hpr5, stronger effect = lower value 0.971 | locus YJL095W, strain BCK1 (second series), stronger effect = lower value 0.955 | locus YJL095W, strain BCK1, stronger effect = lower value 0.989 | locus YJL115W, strain asf1, stronger effect = lower value 0.971 | locus YJL129C, strain trk1, stronger effect = lower value 0.946 | locus YJL154C, strain vps35, stronger effect = lower value 0.964 | locus YJL164C, strain tpk1, stronger effect = lower value 0.981 | locus YJL166W, strain qcr8, stronger effect = lower value 0.984 | locus YJR066W, strain TOR1, stronger effect = lower value 0.935 | locus YKL160W, strain elf1, stronger effect = lower value 0.962 | locus YKR026C, strain gcn3, stronger effect = lower value 0.986 | locus YKR091W, strain srl3, stronger effect = lower value 0.971 | locus YLL001W, strain dnm1, stronger effect = lower value 0.985 | locus YLL026W, stronger effect = lower value 0.983 | locus YLL041C, strain sdh2, stronger effect = lower value 0.986 | locus YLR027C, strain aat2, stronger effect = lower value 0.973 | locus YLR113W, strain HOG1, stronger effect = lower value 0.944 | locus YLR221C, strain rsa3, stronger effect = lower value 1.01 | locus YLR258W, strain gsy2, stronger effect = lower value 0.983 | locus YLR262C, strain YPT6 (second series), stronger effect = lower value 0.973 | locus YLR320W, strain mms22, stronger effect = lower value 0.996 | locus YLR342W, strain FKS1, stronger effect = lower value 0.979 | locus YLR357W, strain rsc2, stronger effect = lower value 0.96 | locus YLR370C, strain arc18, stronger effect = lower value 0.971 | locus YLR384C, strain iki3, stronger effect = lower value 0.956 | locus YML120C, strain ndi1, stronger effect = lower value 0.994 | locus YMR058W, strain fet3, stronger effect = lower value 0.979 | locus YMR125W, strain sto1, stronger effect = lower value 0.959 | locus YMR129W, stronger effect = lower value 0.98 | locus YMR205C, strain PFK2, stronger effect = lower value 0.981 | locus YMR231W, strain pep5, stronger effect = lower value 0.967 | locus YNL071W, strain lat1, stronger effect = lower value 1 | locus YNL183C, strain NPR1, stronger effect = lower value 0.936 | locus YNL209W, strain ssb2, stronger effect = lower value 0.974 | locus YNL248C, strain rpa49, stronger effect = lower value 0.959 | locus YNL322C, strain KRE1 (second series), stronger effect = lower value 0.944 | locus YNR049C, strain mso1, stronger effect = lower value 0.988 | locus YOR001W, strain rrp6, stronger effect = lower value 1.01 | locus YOR070C, strain gyp1, stronger effect = lower value 0.972 | locus YOR080W, strain dia2, stronger effect = lower value 0.956 | locus YOR083W, strain WHI5, stronger effect = lower value 0.927 | locus YOR106W, strain vam3, stronger effect = lower value 0.972 | locus YOR231W, strain MKK1, stronger effect = lower value 0.966 | locus YOR265W, strain rbl2, stronger effect = lower value 0.99 | locus YOR270C, strain vph1, stronger effect = lower value 0.96 | locus YOR290C, strain snf2, stronger effect = lower value 0.971 | locus YPL051W, strain arl3, stronger effect = lower value 0.994 | locus YPL078C, strain atp4, stronger effect = lower value 0.977 | locus YPL106C, strain sse1, stronger effect = lower value 0.953 | locus YPL240C, strain hsp82, stronger effect = lower value 0.976 | locus YPL256C, strain CLN2, stronger effect = lower value 0.953
